From ChEMBL document CHEMBL4513141, “CO-ADD screening of NIH (USA) - Clinical Collection” (2021)
Measured potencies and affinities stand elsewhere.

Assays:
Staphylococcus aureus = details: Concentration 20 uM; ASSAY_TEST Inhibition of Bacterial Growth; detection method Absorption (OD600); MEDIA CAMHB; plate type 384well; NBS; CORNING #3640; time 18 hr
Escherichia coli = details: Concentration 20 uM; ASSAY_TEST Inhibition of Bacterial Growth; detection method Absorption (OD600); MEDIA CAMHB; plate type 384well; NBS; CORNING #3640; time 18 hr

Row | Structure (SMILES) | Inhibition (Staphylococcus aureus) [%] | Inhibition (Escherichia coli) [%]
1 | Cl.Clc1ccc2nsnc2c1NC1=NCCN1 [TIZANIDINE HYDROCHLORIDE] | -18.93 | 6.6
2 | NCC(=O)CCC(=O)O [AMINOLEVULINIC ACID] | 8.53 | 5.31
3 | CNC(=C[N+](=O)[O-])NCCSCc1ccc(CN(C)C)o1.Cl [RANITIDINE HYDROCHLORIDE] | -17.46 | 4.52
4 | COc1c2occc2cc2ccc(=O)oc12 [METHOXSALEN] | 13.34 | -6.11
5 | COc1ccc2cc(CCC(C)=O)ccc2c1 [NABUMETONE] | 14 | 3.66
6 | CNCCCN1c2ccccc2CCc2ccccc21.Cl [DESIPRAMINE HYDROCHLORIDE] | 7.54 | -0.24
7 | CC(=CCC1=C(C)C(=O)c2ccccc2C1=O)CCCC(C)CCCC(C)CCCC(C)C (stereo not given) | 7.33 | 5.45
8 | Cc1ncc([N+](=O)[O-])n1CC(C)O (stereo not given) [SECNIDAZOLE] | 11.92 | 5.99
9 | CCOC(=O)[C@H](CCc1ccccc1)N[C@@H](C)C(=O)N1Cc2ccccc2C[C@H]1C(=O)O.Cl [QUINAPRIL HYDROCHLORIDE] | 16.74 | 4.26
10 | O=c1c(O[C@@H]2O[C@H](CO)[C@H](O)[C@H](O)[C@H]2O)c(-c2ccc(O)c(O)c2)oc2cc(O)cc(O)c12 [HYPEROSIDE] | 7.34 | 3.89
11 | O=C1CCc2ccc(OCCCCN3CCN(c4cccc(Cl)c4Cl)CC3)cc2N1 [ARIPIPRAZOLE] | -0.8 | 1.89
12 | CCOC(=O)[C@H](CCc1ccccc1)N[C@H]1CCc2ccccc2N(CC(=O)O)C1=O.Cl [BENAZEPRIL HYDROCHLORIDE] | 9.63 | 0.93
13 | CN[C@@H]1[C@H](O)[C@H](NC)[C@H]2O[C@@]3(O)C(=O)C[C@@H](C)O[C@H]3O[C@@H]2[C@H]1O.Cl.Cl.Cl.O.O.O | 11.03 | 29.97
14 | CC(=O)O[C@H]1C[C@@H]2CC[C@@H]3[C@H](CC[C@@]4(C)[C@H]3C[C@H]([N+]3(C)CCCCC3)[C@@H]4OC(C)=O)[C@@]2(C)C[C@@H]1N1CCCCC1.[Br-] [VECURONIUM BROMIDE] | -16.09 | 5.67
15 | CCCC1O[C@@H]2C[C@H]3[C@@H]4CCC5=CC(=O)C=C[C@]5(C)[C@H]4[C@@H](O)C[C@]3(C)[C@]2(C(=O)CO)O1 (stereo not given in full) [BUDESONIDE] | 6.99 | -1.42
16 | COc1cc2c(cc1OC)C(=O)C(CC1CCN(Cc3ccccc3)CC1)C2.Cl (stereo not given) [DONEPEZIL HYDROCHLORIDE] | 12.57 | -6.95
17 | CNCC[C@@H](Oc1ccccc1C)c1ccccc1.Cl [ATOMOXETINE HYDROCHLORIDE] | -21.69 | 5.13
18 | Br.Br.O=C1CC2(CCCC2)CC(=O)N1CCNCC1COc2ccccc2O1 (stereo not given) | 17.36 | 6.1
19 | CNC(=C[N+](=O)[O-])NCCSCc1csc(CN(C)C)n1 [NIZATIDINE] | 11.02 | 4.27
20 | O=C(O)c1cccnc1 [NIACIN] | 1.53 | -3.09
21 | CCCCc1nc(Cl)c(CO)n1Cc1ccc(-c2ccccc2-c2nnn[n-]2)cc1.[K+] [LOSARTAN POTASSIUM] | -19.73 | 5.5
22 | C=C1/C(=C\C=C2/CCC[C@]3(C)[C@@H]([C@H](C)CCCC(C)(C)O)CC[C@@H]23)C[C@@H](O)C[C@@H]1O [CALCITRIOL] | 3.12 | 7.51
23 | NC(N)=Nc1nc(CSCC/C(N)=N/S(N)(=O)=O)cs1 [FAMOTIDINE] | 6.96 | 3.55
24 | CC(=O)O[C@@]12CO[C@@H]1C[C@H](O)[C@@]1(C)C(=O)[C@H](O)C3=C(C)[C@@H](OC(=O)[C@H](O)[C@@H](NC(=O)OC(C)(C)C)c4ccccc4)C[C@](O)([C@@H](OC(=O)c4ccccc4)[C@H]21)C3(C)C | 10.2 | 3.46
25 | CCC(CO)NCCNC(CC)CO (stereo not given) | 8.81 | 2.87
26 | CC[C@H](C)C(=O)O[C@H]1C[C@@H](C)C=C2C=C[C@H](C)[C@H](CC[C@@H]3C[C@@H](O)CC(=O)O3)[C@H]21 [LOVASTATIN] | 9.76 | 0.96
27 | O=C1C(CC[S+]([O-])c2ccccc2)C(=O)N(c2ccccc2)N1c1ccccc1 (stereo not given) [SULFINPYRAZONE] | 18.52 | 6.57
28 | CCCN1CCCC[C@H]1C(=O)Nc1c(C)cccc1C.Cl [ROPIVACAINE HYDROCHLORIDE] | 13.36 | 1.04
29 | CC1(C)O[C@@H]2C[C@H]3[C@@H]4CCC5=CC(=O)C=C[C@]5(C)[C@@]4(F)[C@@H](O)C[C@]3(C)[C@]2(C(=O)CO)O1 [TRIAMCINOLONE ACETONIDE] | 7.65 | 3.69
30 | CC(=O)Nc1nnc(S(N)(=O)=O)s1 [ACETAZOLAMIDE] | 15.7 | -1.89
